Records with an inconclusive call do not appear. Activity calls are given as the source filed them. Unless noted, calls follow the shape of the full dose curve.
What was measured:
[1] = Nuclear factor erythroid 2-related factor 2/antioxidant responsive element (Nrf2/ARE) small molecule agonists: qHTS cell viability counter screen in human keratinocytes (AID 1919968; active = well fitted curve in the direction sought with a large enough effect in the repeat runs; an effect the other way counts as inactive or inconclusive; also: nearly all actives have a fitted effect of over 55% in size)
Method in brief: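 Cells of the KeratinoSens line were plated at 1,500 per well and left for 5 h before compound transfer from DMSO stocks. After a 23 h incubation (37 C, 5% CO2), CellTiter-Fluor was added. Signal was taken as fluorescence intensity 1 h later.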

[2] = Nuclear factor erythroid 2-related factor 2/antioxidant responsive element (Nrf2/ARE) small molecule agonists: luciferase reporter gene qHTS assay in human keratinocytes (AID 1919969); also: nearly all actives have a fitted effect of over 35% in size
[3] = molecular target: Gonadotropin-releasing hormone receptor (Homo sapiens) (UniProt P30968); assay: Human gonadotropin-releasing hormone receptor (GnRHR) small molecule agonists, calcium flux assay in GnRHR-HEK293 cells (AID 1920063); also: nearly all actives have a fitted effect of over 35% in size
Method in brief: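 Compounds dissolved in DMSO are pin-transferred onto dye-loaded GnRHR-HEK293 cells, which were seeded 18 h before at 37 C/5% CO2. Calcium signal is read as fluorescence intensity at 1 s intervals for 3 min.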

[4] = molecular target: KiSS-1 receptor (Homo sapiens) (UniProt Q969F8); assay: Human kisspeptin (KISS1R) small molecule agonists, calcium flux assay in KISS1R-HEK293 cells (AID 1920064; active = well fitted curve in the direction sought with a large enough effect in the repeat runs; an effect the other way counts as inactive or inconclusive)
Method in brief: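 Cell line: HEK293, stable human KISS1R. Dye loading 1 h at 37 C after 18 h culture. Read: kinetic fluorescence, 480/540 nm, 3 min at 1 s intervals.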

[5] = G protein-coupled receptor (GPCR) small molecule agonists, calcium flux assay: HEK293 wild type cell line counter screen (AID 1920065)
Method in brief: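 Tox21 10K compounds, 15 concentrations each in triplicate, pin-transferred in DMSO onto dye-loaded cells; kinetic read at 480/540 nm for 3 min, 1 s intervals.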

[6] = p53 small molecule agonists, cell-based qHTS assay with human liver microsomes (AID 1963577);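 also: p53 response element beta-lactamase reporter cells with liver microsomes plus NADPH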
Method in brief: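 With metabolic activation: human liver microsomes (0.5 mg/mL final) plus NADPH (0.5 mg/mL final) added alongside compounds to p53RE-bla cells; 16 h 37 C exposure; beta-lactamase read by LiveBLAzer fluorescence.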

[7] = p53 small molecule agonists, cell-based qHTS assay with rat liver microsomes (AID 1963578)
Method in brief: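 Metabolic activation by rat liver microsomes and NADPH, each 0.5 mg/mL final, added right after compounds to p53RE-bla reporter cells (4,000/well, plated 5 h earlier). 16 h at 37 C, then LiveBLAzer substrate for 2 h at room temperature in the dark; fluorescence read-out.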

[8] = p53 small molecule agonists, cell-based qHTS assay with human liver microsomes: qHTS cell viability counter screen (AID 1963579); also: nearly all actives have a fitted effect of over 45% in size
Method in brief: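 Metabolic activation used human liver microsomes and NADPH, both 0.5 mg/mL final, over 16 hours at 37 C on p53RE-bla cells (4,000/well). Cytotoxicity measured by CellTiter-Glo luminescence, 30 min at room temperature.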

[9] = p53 small molecule agonists, cell-based qHTS assay with rat liver microsomes: qHTS cell viability counter screen (AID 1963580); also: nearly all actives have a fitted effect of over 45% in size
Method in brief: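 After the beta-lactamase ratio was read, CellTiter-Glo was added to the same wells and luminescence measured at 30 min; cells had been treated 16 h at 37 C with compounds, rat liver microsomes and NADPH (0.5 mg/mL final each).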

[10] = p53 small molecule agonists, cell-based qHTS assay: qHTS cell viability counter screen (AID 1963581); also: nearly all actives have a fitted effect of over 45% in size
Method in brief: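 ATP content measured by luminescence in HCT-116 p53RE-bla cells treated 16 h at 37 C, same wells as the reporter screen.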

[11] = p53 small molecule agonists, cell-based qHTS assay (AID 1963582; active = well fitted activation curve with a large enough effect in the signal ratio in the repeat runs, not every such curve was filed as active; the % refers to the signal ratio)
Method in brief: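 16 h compound exposure (37 C) of p53 response element–bla cells, preceded by 5 h recovery at 37 C/5% CO2; read-out via LiveBLAzer B/G FRET substrate, 2 h RT, fluorescence intensity.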

[12] = molecular target: 5-hydroxytryptamine receptor 2A (Homo sapiens) (UniProt P28223); assay: 5-hydroxytryptamine receptor 2A (HTR2A) small molecule antagonists, cell-based qHTS assay (AID 1963586); also: nearly all actives have a fitted effect of over 45% in size
Method in brief: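 CHO cells stably expressing human HTR2A were plated for 18 h at 37 C, then loaded with calcium dye for 1 h. Compounds were preincubated 5 min at room temperature before DOI (4 nM solution) was added. Kinetic fluorescence was read for 3 min.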

[13] = molecular target: 5-hydroxytryptamine receptor 2A (Homo sapiens) (UniProt P28223); assay: 5-hydroxytryptamine receptor 2A (HTR2A) small molecule agonists, cell-based qHTS assay (AID 1963587); also: nearly all actives have a fitted effect of over 30% in size
Method in brief: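 CHO cells stably expressing human HTR2A, plated 18 h, loaded with calcium dye 1 h at 37 C. Agonist mode: compounds added and intracellular calcium fluorescence recorded kinetically for 2 min at 1 sec intervals.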

[14] = molecular target: Muscarinic acetylcholine receptor M1 (Homo sapiens) (UniProt P11229); assay: Cholinergic receptor muscarinic 1 (CHRM1) small molecule antagonists, cell-based qHTS assay (AID 1963588); also: nearly all actives have a fitted effect of over 40% in size
Method in brief: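 Compounds were tested at 15 concentrations in three independent runs. Dye-loaded CHRM1-CHO cells were exposed 5 min at room temperature before stimulation by acetylcholine added at 50nM. Intracellular calcium was read kinetically on FDSS for 3 min.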

[15] = molecular target: Muscarinic acetylcholine receptor M1 (Homo sapiens) (UniProt P11229); assay: Cholinergic receptor muscarinic 1 (CHRM1) small molecule agonists, cell-based qHTS assay (AID 1963589); also: nearly all actives have a fitted effect of over 35% in size
Method in brief: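 Homogeneous fluorescence calcium flux, agonist mode. Human M1-expressing CHO cells; compound dosed at 15 concentrations, three independent runs; signal sampled every 1 sec.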

[16] = cAMP Responsive Elements (CRE) small molecule agonists, cell-based qHTS assay (AID 1963590)
Method in brief: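 HEK 293T cells stably bearing CRE-bla were plated at 2,000 cells per well and rested 18 h. Compounds, positive controls or DMSO were added for 3 h at 37 C. LiveBLAzer B/G substrate was then loaded for 2 h at room temperature.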

[17] = cAMP Responsive Elements (CRE) small molecule antagonists, cell-based qHTS assay (AID 1963591; active = well fitted inhibition curve with a large enough effect in the signal ratio in the repeat runs, not every such curve was filed as active; the % refers to the signal ratio)
Method in brief: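 First, CRE-bla HEK293T cells settled 18 h at 37 C. Next, compound and 0.25 uM final NKH477 were applied for 3 h. Last, LiveBLAzer B/G substrate was loaded for 2 h at room temperature.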

[18] = molecular target: Beta-2 adrenergic receptor (Homo sapiens) (UniProt P07550); assay: Adrenergic beta2 receptor (ADRB2) small molecule antagonists, cell-based qHTS assay (AID 1963592); also: series mostly up to about 92 µM; nearly all actives have a fitted effect of over 50% in size
Method in brief: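 Assay format: CHO-ADRB2 cells, 18-20hr seeding at 37C/5% CO2, then compound plus 1nM isoproterenol agonist mix for 0.5hr RT. Homogeneous time-resolved fluorescence cAMP detection after 1hr, expressed as 665/615 nm ratio.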

[19] = molecular target: D(2) dopamine receptor (Homo sapiens) (UniProt P14416); assay: Dopamine D2 receptor (DRD2) small molecule agonists, cell-based qHTS assay (AID 1963594); also: nearly all actives have a fitted effect of over 35% in size
Method in brief: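 HEK293 cells stably expressing human DRD2, pre-treated with PDE inhibitor Ro20-1724 (0.1 mM final) and compound 10 min at room temperature, then stimulated with NKH477 (200nM […]) for 30 min. cAMP read by HTRF (665/620 nm).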

[20] = molecular target: D(2) dopamine receptor (Homo sapiens) (UniProt P14416); assay: Dopamine D2 receptor (DRD2) small molecule antagonists, cell-based qHTS assay (AID 1963595; active = well fitted inhibition curve with a large enough effect in the signal ratio in the repeat runs, with a control signal flat; the % refers to the signal ratio)
Method in brief: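 Stable D2 receptor HEK293 line, 24 h after seeding. Compound preincubated 10 min, then quinpirole (12 nM) with forskolin analogue NKH477 (200 nM), 30 min, room temperature. Detection by time-resolved FRET of cAMP.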

Measured: Potency

Chain of 5-hydroxytryptamine receptor 2A (Homo sapiens) (P28223 whole entry, looked up): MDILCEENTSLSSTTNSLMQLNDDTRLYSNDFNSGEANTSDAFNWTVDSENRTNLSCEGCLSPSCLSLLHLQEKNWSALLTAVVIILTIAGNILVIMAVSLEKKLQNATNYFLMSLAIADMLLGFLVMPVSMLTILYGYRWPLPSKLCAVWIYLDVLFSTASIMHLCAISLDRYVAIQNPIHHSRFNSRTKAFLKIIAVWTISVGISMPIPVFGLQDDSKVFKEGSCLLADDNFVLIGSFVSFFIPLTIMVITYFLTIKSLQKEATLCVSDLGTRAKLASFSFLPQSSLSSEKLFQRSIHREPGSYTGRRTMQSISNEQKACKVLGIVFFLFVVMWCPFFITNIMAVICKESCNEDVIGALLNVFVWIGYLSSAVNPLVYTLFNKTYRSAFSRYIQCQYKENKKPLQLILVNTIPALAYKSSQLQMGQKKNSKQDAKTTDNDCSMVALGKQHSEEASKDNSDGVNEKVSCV
Chain of Gonadotropin-releasing hormone receptor (Homo sapiens) (P30968 whole entry, looked up): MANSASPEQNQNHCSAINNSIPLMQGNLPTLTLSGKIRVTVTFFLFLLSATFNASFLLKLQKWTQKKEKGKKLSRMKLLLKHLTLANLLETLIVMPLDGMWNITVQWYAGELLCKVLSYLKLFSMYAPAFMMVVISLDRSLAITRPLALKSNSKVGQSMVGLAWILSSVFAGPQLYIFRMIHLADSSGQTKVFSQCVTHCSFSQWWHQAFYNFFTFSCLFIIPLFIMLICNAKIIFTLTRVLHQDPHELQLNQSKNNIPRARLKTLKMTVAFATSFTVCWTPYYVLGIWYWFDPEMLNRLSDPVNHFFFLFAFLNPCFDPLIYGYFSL
Chain of Beta-2 adrenergic receptor (Homo sapiens) (P07550 whole entry, looked up): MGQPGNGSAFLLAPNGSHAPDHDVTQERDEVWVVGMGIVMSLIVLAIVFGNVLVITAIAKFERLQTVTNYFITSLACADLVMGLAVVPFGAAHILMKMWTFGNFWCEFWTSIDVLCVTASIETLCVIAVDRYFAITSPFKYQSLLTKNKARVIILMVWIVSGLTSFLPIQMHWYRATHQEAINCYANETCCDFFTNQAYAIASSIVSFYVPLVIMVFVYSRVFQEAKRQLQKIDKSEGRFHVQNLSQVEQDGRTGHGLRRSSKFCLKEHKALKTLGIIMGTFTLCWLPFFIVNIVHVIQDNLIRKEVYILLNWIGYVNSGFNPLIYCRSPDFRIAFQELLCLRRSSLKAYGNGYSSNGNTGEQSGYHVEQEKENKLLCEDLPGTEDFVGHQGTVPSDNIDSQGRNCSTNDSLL
Chain of KiSS-1 receptor (Homo sapiens) (Q969F8 whole entry, looked up): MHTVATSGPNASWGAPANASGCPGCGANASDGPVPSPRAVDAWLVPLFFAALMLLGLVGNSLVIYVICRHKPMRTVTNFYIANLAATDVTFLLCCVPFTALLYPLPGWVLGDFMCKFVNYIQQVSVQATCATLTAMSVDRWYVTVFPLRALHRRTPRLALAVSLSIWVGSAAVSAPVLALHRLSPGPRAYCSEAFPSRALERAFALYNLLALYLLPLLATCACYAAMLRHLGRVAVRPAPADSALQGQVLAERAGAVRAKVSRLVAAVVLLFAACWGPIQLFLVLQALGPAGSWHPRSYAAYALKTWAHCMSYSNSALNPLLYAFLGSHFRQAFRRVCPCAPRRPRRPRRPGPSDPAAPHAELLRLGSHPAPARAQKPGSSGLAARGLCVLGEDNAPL
Chain of Muscarinic acetylcholine receptor M1 (Homo sapiens) (P11229 whole entry, looked up): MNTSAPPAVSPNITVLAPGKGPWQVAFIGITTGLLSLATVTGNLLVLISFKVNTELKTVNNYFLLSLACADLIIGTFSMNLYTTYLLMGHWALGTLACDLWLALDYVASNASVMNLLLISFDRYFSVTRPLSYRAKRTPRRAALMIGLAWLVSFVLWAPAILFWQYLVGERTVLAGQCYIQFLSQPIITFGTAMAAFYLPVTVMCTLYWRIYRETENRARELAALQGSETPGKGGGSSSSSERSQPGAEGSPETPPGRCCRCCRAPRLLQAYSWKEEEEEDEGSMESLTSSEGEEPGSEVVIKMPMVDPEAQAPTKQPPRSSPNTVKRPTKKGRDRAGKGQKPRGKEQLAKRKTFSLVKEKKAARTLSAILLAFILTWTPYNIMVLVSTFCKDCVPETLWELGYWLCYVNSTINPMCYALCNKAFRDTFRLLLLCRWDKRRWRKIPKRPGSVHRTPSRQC
Chain of D(2) dopamine receptor (Homo sapiens) (P14416 whole entry, looked up): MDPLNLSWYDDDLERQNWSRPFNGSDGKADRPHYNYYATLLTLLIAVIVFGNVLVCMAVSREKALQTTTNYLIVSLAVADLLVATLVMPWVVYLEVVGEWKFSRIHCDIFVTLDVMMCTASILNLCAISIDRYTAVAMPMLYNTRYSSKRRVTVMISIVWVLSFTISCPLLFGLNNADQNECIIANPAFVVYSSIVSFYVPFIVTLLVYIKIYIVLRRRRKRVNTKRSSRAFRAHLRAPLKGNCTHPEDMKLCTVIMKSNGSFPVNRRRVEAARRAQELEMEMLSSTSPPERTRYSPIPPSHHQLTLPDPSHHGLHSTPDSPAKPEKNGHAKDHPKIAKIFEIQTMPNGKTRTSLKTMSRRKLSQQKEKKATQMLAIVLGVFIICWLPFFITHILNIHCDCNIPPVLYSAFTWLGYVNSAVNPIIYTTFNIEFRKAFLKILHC

COc1ccccc1NC(=O)CC(C)=O
inactive: [1] | [2] | [3] | [4] | [5] | [6] | [7] | [8] | [9] | [10] | [11] | [12] | [13] | [14] | [15] | [16] | [17] | [18] | [19] | [20]

CCCCCCCCCCCCCCCCC
inactive: [1] | [2] | [3] | [4] | [5] | [6] | [7] | [8] | [9] | [10] | [11] | [12] | [13] | [14] | [15] | [16] | [17] | [19] | [20]

NC(=O)Cc1cccc2ccccc12
inactive: [1] | [2] | [3] | [4] | [5] | [6] | [7] | [8] | [9] | [10] | [11] | [12] | [13] | [14] | [15] | [16] | [18] | [19] | [20]

O=C(Cl)c1ccc(C(=O)Cl)cc1
inactive: [1] | [2] | [3] | [4] | [5] | [6] | [7] | [8] | [9] | [10] | [11] | [12] | [13] | [14] | [15] | [16] | [17] | [19]

Reference: PubChem BioAssay (Tox21)
